Measurements taken from ChEMBL document CHEMBL3988442, “University of Dundee, Small-Polar-MMV Screening Library” (2021).
Out of some 48,000 compounds screened, about 13,000 (27%) showed an effect of 50% or more. This is one part of the list.

Each compound was assayed on Wolbachia pipientis (assay: Anti-Wolbachia Cell-Based Screen). Conditions: 5 µM.
Type: functional
Set-up: scale not given: in the data most compounds retested in dose-response had high values
For `Cn1cc(CN2CC[C@@H]3[C@@H]2CCN3C(=O)c2cccc(F)c2)cn1.O=C(O)C(F)(F)F`, the “Percent Effect” value was -56.05%.
With `OC1(CN2CCOC(Cn3cccn3)C2)CCCCC1` (centres undefined) the “Percent Effect” value was 99.61%.
`CCCn1nc(C(=O)N2CCCC2c2noc(C)n2)ccc1=O` (centres undefined) was tested, and the “Percent Effect” value was -9.694%.
`CCC(NC(=O)C(C)C)c1ccccc1C` (centres undefined) was tested, and the “Percent Effect” value was 112%.
In the case of `O=C(C1CCCN1Cc1nc(-c2ccco2)no1)N1CCSCC1` (centres undefined), the “Percent Effect” value is reported as 97.23%.
For `O=C(c1ccc(S(=O)(=O)NCC(F)F)cc1)N1C[C@H]2CNC[C@H]2C1`, the “Percent Effect” value was 19.64%.
For `CCN(CC(=O)NC)S(=O)(=O)N1CCCCC1`, the “Percent Effect” value was 6.131%.
`O=C1CCCN1Cc1ncn2c1CN(C(=O)Cc1ccccc1)CCC2` was tested, and the “Percent Effect” value was 99.41%.
With `CCc1nnc2n1CCN(CCC(=O)Nc1cc(C)on1)C2` the “Percent Effect” value was -8.821%.
For `Cc1cnn(CCNCCCOc2ccccc2)c1`, the “Percent Effect” value was 2.655%.
For `Cc1cccc2c1OCCC2NCc1c(C)nn(C)c1N(C)C` (centres undefined), the “Percent Effect” value was -23.23%.
With `NS(=O)(=O)c1ccc(F)c(C(=O)NCCSC2CCCCC2)c1` the “Percent Effect” value was -0.4963%.
For `O=C(Nc1ccc(-c2csnn2)cc1)N1CCCC1`, the “Percent Effect” value was -14.17%.
For `O=C(C[C@@H]1COC[C@H]2CN(C(=O)c3cccnc3)C[C@@H]12)N1CCCC1.O=C(O)C(F)(F)F`, the “Percent Effect” value was 97.49%.
In the case of `CCN(CC)C(=O)[C@@H]1C[C@@H](N)CN1c1nc(N(C)C)nc(C)c1C`, the “Percent Effect” value is reported as 7.659%.
In the case of `CN(Cc1cccnc1)CC1CC12CCCC2` (centres undefined), the “Percent Effect” value is reported as 103.1%.
`Cc1cc(C(=O)N2C[C@@H](CN3CCOCC3)C[C@H](CO)C2)nc(C)n1` was tested, and the “Percent Effect” value was -2.252%.
In the case of `CC(C)CN1C(=O)C2(CCCC2)NC1c1c[nH]nc1-c1cccnc1` (centres undefined), the “Percent Effect” value is reported as -9.401%.
For `NS(=O)(=O)c1ccc(CC(=O)N2CCCC(n3cccn3)C2)cc1` (centres undefined), the “Percent Effect” value was -6.435%.
For `CSc1ccc(CN2CCC(CCC(=O)Nc3ccccc3)CC2)cc1`, the “Percent Effect” value was 8.024%.
For `COCCN1CCC2(CC1)CC(NCc1cncn1C)c1ccccc12.O=C(O)C(F)(F)F.O=C(O)C(F)(F)F` (centres undefined), the “Percent Effect” value was -4.638%.
With `CC(c1cccc(-c2ncc(C#N)c(N)n2)c1)N(C)C` (centres undefined) the “Percent Effect” value was 111.9%.
`CN1CCOC(CNC(=O)CCc2cc(F)ccc2F)C1` (centres undefined) was tested, and the “Percent Effect” value was 5.661%.
For `Cc1ccc(C(=O)N2CCc3nc4c(C)csc4c(=O)n3CC2)cn1`, the “Percent Effect” value was 130.6%.
For `Cc1cnn(C(C)C2CC2)c1NC(=O)c1ccco1` (centres undefined), the “Percent Effect” value was -0.6057%.
In the case of `COCc1cnc2n1CCN(S(=O)(=O)c1c(C)nn(C)c1C)C2C` (centres undefined), the “Percent Effect” value is reported as -6.968%.
For `Cn1cc(CCCNC(=O)NCC(O)c2ccsc2)cn1` (centres undefined), the “Percent Effect” value was -8.721%.
With `c1cc(C2CCN(c3cnccn3)CC2)ccn1` the “Percent Effect” value was 108.9%.
With `Cn1cccc1C(=O)NCc1cn2c(n1)CN(CC1CCOC1)CC2` (centres undefined) the “Percent Effect” value was -25.14%.
In the case of `Cc1nccn1CCCN1CCC(c2nccn2CC2CCC2)CC1`, the “Percent Effect” value is reported as 81.99%.
With `Cn1cc(CN2CCCN(C(=O)c3ccc4c(c3)COC4)CC2)cn1` the “Percent Effect” value was -5.776%.
`Cc1cccc2c1nc(CCO)n2-c1ccc(N)nc1` was tested, and the “Percent Effect” value was -17.09%.
For `COCCCNC(=O)Nc1ccc(OCc2noc(C3CC3)n2)cc1`, the “Percent Effect” value was 4.086%.
`O=c1cc(-c2ccccc2)nc2n1CCCCC2` was tested, and the “Percent Effect” value was 110.3%.
In the case of `CCc1cnc(CN(C)C(=O)NC2CCN(c3ccccc3)C2)s1` (centres undefined), the “Percent Effect” value is reported as 0.02013%.
For `CS(=O)(=O)NC1CCCN(C(=O)NCc2ccccc2Cl)C1` (centres undefined), the “Percent Effect” value was 118.4%.
With `CC(C)NC(=O)[C@H]1C[C@@H]2[C@@H](C1)OCCN2Cc1cnn(C)c1.O=C(O)C(F)(F)F` the “Percent Effect” value was -20.9%.
With `c1ccc(-c2noc(CNC3CCCN(c4cccnn4)C3)n2)nc1` (centres undefined) the “Percent Effect” value was 15.74%.
`Cc1cc(C(N)=O)ccc1NC(=O)c1nc(N2CCCC2)ncc1Cl` was tested, and the “Percent Effect” value was -12.29%.
In the case of `CC(C)NC(=O)CN(C)C(=O)c1c(Br)c2ccccc2n1C`, the “Percent Effect” value is reported as -8.15%.
In the case of `Cc1cc(C2CCCN(C(=O)COc3ccc(F)cc3F)C2)n[nH]1` (centres undefined), the “Percent Effect” value is reported as -1.844%.
With `Cc1nc(C#N)c(N2CCC(c3nc(-c4ccccc4)no3)CC2)o1` the “Percent Effect” value was 4.008%.
`CN1CCN(C(=O)N2CC[C@@](O)(c3ccccc3)[C@H]3CCCC[C@@H]32)CC1` was tested, and the “Percent Effect” value was -18.77%.
For `CC(C)S(=O)(=O)N1CCOC(CCc2ccccc2)C1` (centres undefined), the “Percent Effect” value was -8.11%.
In the case of `CC(C)O[C@H]1CN(Cc2cnc3c(-c4ccccc4)cnn3c2)C[C@@H]1O`, the “Percent Effect” value is reported as 3.276%.
`O=c1[nH]c(C2CCOC2)nc2ccc(Br)cc12` (centres undefined) was tested, and the “Percent Effect” value was -44.09%.
`CNc1ccc(CC2CCCN(C(=O)c3cccc(C)n3)C2)nn1` (centres undefined) was tested, and the “Percent Effect” value was 125.2%.
In the case of `Cc1nc(C)n(CC2CN(Cc3nccs3)Cc3nccn3C2)n1.O=C(O)C(F)(F)F` (centres undefined), the “Percent Effect” value is reported as -6.636%.
In the case of `Cc1occc1C(=O)N1C[C@@H]2CN(S(C)(=O)=O)CCO[C@@H]2C1`, the “Percent Effect” value is reported as -6.506%.
In the case of `Cc1ccc(CCC(=O)N2CCOCC2)cc1Cl`, the “Percent Effect” value is reported as -2.511%.
In the case of `FC(F)(F)C1CCCn2c(CNCc3cccs3)nnc21` (centres undefined), the “Percent Effect” value is reported as -7.2%.
`c1cnnc(N2CCCC2CNCc2noc(C3CC3)n2)c1` (centres undefined) was tested, and the “Percent Effect” value was 124.8%.
In the case of `Cc1ccc(CN2CCC3(CCCN(S(C)(=O)=O)C3)C2)o1` (centres undefined), the “Percent Effect” value is reported as -14.58%.
`Cn1cc(CCN2CCOC(CNc3cccnn3)C2)cn1` (centres undefined) was tested, and the “Percent Effect” value was 102.6%.
For `CC(C)c1nnc(NC(=O)NCc2ccc(CO)c(F)c2)s1`, the “Percent Effect” value was -3.606%.
In the case of `Cn1nccc1C(=O)N1CCOC(Cc2ccc(F)cc2)C1` (centres undefined), the “Percent Effect” value is reported as -2.544%.
For `Cn1cccc1C(=O)N1CCN(Cc2ccncc2)c2ncccc2C1.O=C(O)C(F)(F)F.O=C(O)C(F)(F)F`, the “Percent Effect” value was -28.33%.
With `CC(C)C(=O)N1CCC(c2nc(O)cc(-c3ccncc3)n2)CC1` the “Percent Effect” value was -8.577%.
`Cc1cnc(C(=O)N2CCCn3c(nc(CN(C)C)cc3=O)C2)cn1.O=C(O)C(F)(F)F` was tested, and the “Percent Effect” value was -7.099%.
